Laboratory results reported in PubChem BioAssay AID1159580 (chemical genetic matrix, 2015).
Values joined by “and” are separate entries in the source; they are usually repeats but may differ in a detail not shown here. Identical values can stand only once. The whole screen tested about 5,500 compounds, of which about 2,000 (36%) were called active. Not shown: some 18% with an inconclusive outcome. Rule as the data show it: active = normalized growth mostly below about 0.91 (no sharp cut-off); inconclusive = no clear call, values can overlap the other calls; inactive = mostly above about 0.92. The list shows a part of the results.

Test: chemical genetic growth profiling, strain panel (AID 1159580);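 also: tested at 20 µM; growth read once vehicle control cultures reached saturation at 30 °C; 1 = growth at the plate median or of vehicle wells; lower values mean less growth of the strain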
Settings: S. cerevisiae deletion strains, growth OD

Measured: normalized growth

O=c1c(O)c(-c2ccccc2)oc2ccccc12
0.991 (inactive) and 0.591 (active): locus YHR030C, strain SLT2, stronger effect = lower value
0.983 (inactive) and 0.617 (active): locus YJL095W, strain BCK1, stronger effect = lower value
inactive: locus YAL013W, strain DEP1, stronger effect = lower value 0.993 | locus YBR021W, strain FUR4, stronger effect = lower value 1.01 | locus YBR229C, strain ROT2, stronger effect = lower value 0.963 | locus YCL029C, strain bik1, stronger effect = lower value 0.983 | locus YDL035C, strain GPR1, stronger effect = lower value 0.985 | locus YDL074C, strain BRE1, stronger effect = lower value 1.01 | locus YDL101C, strain DUN1, stronger effect = lower value 0.997 | locus YDL185W, strain tfp1, stronger effect = lower value 0.974 | locus YDL192W, strain arf1, stronger effect = lower value 1 | locus YDR101C, strain arx1, stronger effect = lower value 1.03 | locus YDR150W, strain NUM1, stronger effect = lower value 0.993 | locus YDR159W, strain sac3, stronger effect = lower value 0.929 | locus YDR162C, strain NBP2, stronger effect = lower value 0.981 | locus YDR318W, strain mcm21, stronger effect = lower value 0.963 | locus YDR388W, stronger effect = lower value 0.994 | locus YDR502C, strain sam2, stronger effect = lower value 1.01 | locus YEL061C, strain CIN8, stronger effect = lower value 0.984 | locus YER110C, stronger effect = lower value 0.987 | locus YER155C, strain BEM2, stronger effect = lower value 0.999 | locus YER167W, strain BCK2, stronger effect = lower value 0.99 | locus YGL078C, strain dbp3, stronger effect = lower value 0.991 | locus YGL086W, strain mad1, stronger effect = lower value 1.04 | locus YGL248W, strain PDE1, stronger effect = lower value 0.986 | locus YGR078C, strain PAC10, stronger effect = lower value 0.991 | locus YGR135W, strain pre9, stronger effect = lower value 0.977 | locus YGR229C, strain SMI1, stronger effect = lower value 0.998 | locus YGR252W, strain gcn5, stronger effect = lower value 0.947 | locus YHR079C, strain IRE1 (second series), stronger effect = lower value 0.993 | locus YHR094C, strain hxt1, stronger effect = lower value 0.975 | locus YHR129C, strain ARP1, stronger effect = lower value 0.982 | locus YHR200W, strain rpn10, stronger effect = lower value 0.992 | locus YIL066C, strain RNR3, stronger effect = lower value 0.978 | locus YIL073C, strain SPO22, stronger effect = lower value 0.996 | locus YIL125W, strain kgd1, stronger effect = lower value 0.999 | locus YIR030C, strain dcg1, stronger effect = lower value 0.998 | locus YJL134W, strain LCB3, stronger effect = lower value 0.986 | locus YJL168C, strain set2, stronger effect = lower value 0.994 | locus YJL187C, strain SWE1 (second series), stronger effect = lower value 1.01 | locus YJR043C, strain POL32, stronger effect = lower value 0.981 | locus YJR075W, strain HOC1, stronger effect = lower value 0.982 | locus YKL009W, strain mrt4, stronger effect = lower value 0.988 | locus YKL068W, stronger effect = lower value 0.988 | locus YKL085W, strain MDH1 (second series), stronger effect = lower value 0.994 | locus YKL085W, strain MDH1, stronger effect = lower value 0.994 | locus YKR001C, strain vps1, stronger effect = lower value 1.02 | locus YLR039C, strain RIC1, stronger effect = lower value 1.01 | locus YLR058C, strain SHM2, stronger effect = lower value 0.977 | locus YLR102C, strain apc9, stronger effect = lower value 0.997 | locus YLR262C, strain YPT6, stronger effect = lower value 1 | locus YLR268W, strain sec22, stronger effect = lower value 1.03 | locus YLR330W, strain CHS5, stronger effect = lower value 0.997 | locus YLR342W, strain FKS1 (second series), stronger effect = lower value 1.01 | locus YLR371W, strain rom2, stronger effect = lower value 0.974 | locus YLR418C, strain cdc73, stronger effect = lower value 0.97 | locus YML016C, strain PPZ1, stronger effect = lower value 1 | locus YML032C, strain rad52, stronger effect = lower value 0.956 | locus YML124C, strain tub3, stronger effect = lower value 0.988 | locus YMR078C, strain ctf18, stronger effect = lower value 0.996 | locus YMR125W, strain sto1, stronger effect = lower value 0.933 | locus YMR223W, strain ubp8, stronger effect = lower value 0.965 | locus YMR307W, strain GAS1, stronger effect = lower value 0.963 | locus YNL067W, strain RPL9B, stronger effect = lower value 0.994 | locus YNL128W, strain TEP1, stronger effect = lower value 0.966 | locus YNL233W, strain BNI4, stronger effect = lower value 1.02 | locus YNL250W, strain rad50, stronger effect = lower value 0.975 | locus YNL271C, strain bni1, stronger effect = lower value 0.993 | locus YNL298W, strain CLA4, stronger effect = lower value 0.996 | locus YNL307C, strain MCK1, stronger effect = lower value 0.995 | locus YNR052C, strain pop2, stronger effect = lower value 0.959 | locus YOL006C, strain TOP1, stronger effect = lower value 1.06 | locus YOL012C, strain htz1 0.87 | locus YOL147C, strain pex11, stronger effect = lower value 0.996 | locus YOR061W, strain CKA2, stronger effect = lower value 0.966 | locus YOR069W, strain VPS5, stronger effect = lower value 0.999 | locus YOR136W, strain idh2, stronger effect = lower value 0.991 | locus YOR144C, strain elg1, stronger effect = lower value 0.982 | locus YOR184W, strain ser1, stronger effect = lower value 0.988 | locus YOR316C, strain cot1, stronger effect = lower value 0.986 | locus YPL256C, strain CLN2, stronger effect = lower value 0.886 | locus YPR119W, strain clb2, stronger effect = lower value 0.992 | locus YPR141C, strain kar3, stronger effect = lower value 0.993 | locus YPR163C, strain tif3, stronger effect = lower value 0.984 | locus YPR167C, strain met16, stronger effect = lower value 0.978 | strain wtn01, stronger effect = lower value 1.05
active: locus YAL021C, strain ccr4, stronger effect = lower value 0.424 | locus YAL026C, strain drs2, stronger effect = lower value 0.17 | locus YAL030W, strain snc1, stronger effect = lower value 0.68 | locus YBL061C, strain skt5, stronger effect = lower value 0.578 | locus YBR009C, strain hhf1, stronger effect = lower value 0.61 | locus YBR023C, strain chs3, stronger effect = lower value 0.363 | locus YBR171W, strain sec66, stronger effect = lower value 0.815 | locus YBR231C, strain swc5, stronger effect = lower value 0.418 | locus YBR279W, strain paf1, stronger effect = lower value 0.447 | locus YCL011C, strain gbp2, stronger effect = lower value 0.51 | locus YCL016C, strain dcc1, stronger effect = lower value 0.628 | locus YCL061C, strain MRC1, stronger effect = lower value 0.527 | locus YCL069W, strain vba3, stronger effect = lower value 0.47 | locus YCR088W, strain abp1, stronger effect = lower value 0.654 | locus YDL005C, strain med2, stronger effect = lower value 0.855 | locus YDL040C, strain nat1, stronger effect = lower value 0.794 | locus YDR001C, strain nth1, stronger effect = lower value 0.651 | locus YDR069C, strain doa4, stronger effect = lower value 0.302 | locus YDR137W, strain rgp1, stronger effect = lower value 0.363 | locus YDR195W, strain ref2 1.17 [resistant] | locus YDR297W, strain sur2, stronger effect = lower value 0.709 | locus YDR334W, strain swr1, stronger effect = lower value 0.347 | locus YDR335W, strain msn5, stronger effect = lower value 0.608 | locus YDR392W, strain spt3, stronger effect = lower value 0.135 | locus YEL003W, strain gim4, stronger effect = lower value 0.595 | locus YEL037C, strain rad23, stronger effect = lower value 0.465 | locus YEL061C, strain CIN8 (second series), stronger effect = lower value 0.592 | locus YER015W, strain faa2, stronger effect = lower value 0.455 | locus YER016W, strain bim1, stronger effect = lower value 0.81 | locus YER111C, strain swi4, stronger effect = lower value 0.71 | locus YER155C, strain BEM2 (second series), stronger effect = lower value 0.602 | locus YFR010W, strain ubp6, stronger effect = lower value 0.291 | locus YGL167C, strain pmr1, stronger effect = lower value 0.834 | locus YGL173C, strain kem1, stronger effect = lower value 0.271 | locus YGL227W, strain vid30, stronger effect = lower value 0.771 | locus YGL240W, strain doc1, stronger effect = lower value 0.643 | locus YGL253W, strain hxk2, stronger effect = lower value 0.356 | locus YHR013C, strain ard1, stronger effect = lower value 0.219 | locus YHR027C, strain rpn1, stronger effect = lower value 0.268 | locus YHR079C, strain IRE1, stronger effect = lower value 0.812 | locus YHR142W, strain chs7, stronger effect = lower value 0.294 | locus YJL092W, strain hpr5, stronger effect = lower value 0.545 | locus YJL095W, strain BCK1 (second series), stronger effect = lower value 0.453 | locus YJL115W, strain asf1, stronger effect = lower value 0.616 | locus YJL129C, strain trk1, stronger effect = lower value 0.77 | locus YJL154C, strain vps35, stronger effect = lower value 0.752 | locus YJL164C, strain tpk1, stronger effect = lower value 0.333 | locus YJL166W, strain qcr8, stronger effect = lower value 0.355 | locus YJL187C, strain SWE1, stronger effect = lower value 0.758 | locus YJR066W, strain TOR1, stronger effect = lower value 0.766 | locus YKL160W, strain elf1, stronger effect = lower value 0.678 | locus YKR026C, strain gcn3, stronger effect = lower value 0.777 | locus YKR091W, strain srl3, stronger effect = lower value 0.82 | locus YLL001W, strain dnm1, stronger effect = lower value 0.512 | locus YLL026W, stronger effect = lower value 0.354 | locus YLL041C, strain sdh2, stronger effect = lower value 0.872 | locus YLR027C, strain aat2, stronger effect = lower value 0.681 | locus YLR113W, strain HOG1, stronger effect = lower value 0.851 | locus YLR221C, strain rsa3, stronger effect = lower value 0.612 | locus YLR258W, strain gsy2, stronger effect = lower value 0.655 | locus YLR262C, strain YPT6 (second series), stronger effect = lower value 0.228 | locus YLR320W, strain mms22, stronger effect = lower value 0.503 | locus YLR342W, strain FKS1, stronger effect = lower value 0.513 | locus YLR357W, strain rsc2, stronger effect = lower value 0.584 | locus YLR370C, strain arc18, stronger effect = lower value 0.364 | locus YLR384C, strain iki3, stronger effect = lower value 0.877 | locus YML120C, strain ndi1, stronger effect = lower value 0.844 | locus YMR058W, strain fet3, stronger effect = lower value 0.0896 | locus YMR129W, stronger effect = lower value 0.872 | locus YMR205C, strain PFK2, stronger effect = lower value 0.506 | locus YMR231W, strain pep5, stronger effect = lower value 0.128 | locus YNL071W, strain lat1, stronger effect = lower value 0.301 | locus YNL183C, strain NPR1, stronger effect = lower value 0.8 | locus YNL209W, strain ssb2, stronger effect = lower value 0.159 | locus YNL248C, strain rpa49, stronger effect = lower value 0.567 | locus YNL322C, strain KRE1 (second series), stronger effect = lower value 0.851 | locus YNR049C, strain mso1, stronger effect = lower value 0.616 | locus YOR001W, strain rrp6, stronger effect = lower value 0.805 | locus YOR070C, strain gyp1, stronger effect = lower value 0.561 | locus YOR080W, strain dia2, stronger effect = lower value 0.689 | locus YOR083W, strain WHI5, stronger effect = lower value 0.565 | locus YOR106W, strain vam3, stronger effect = lower value 0.163 | locus YOR231W, strain MKK1, stronger effect = lower value 0.834 | locus YOR265W, strain rbl2, stronger effect = lower value 0.467 | locus YOR270C, strain vph1, stronger effect = lower value 0.16 | locus YOR290C, strain snf2, stronger effect = lower value 0.589 | locus YPL051W, strain arl3, stronger effect = lower value 0.262 | locus YPL078C, strain atp4, stronger effect = lower value 0.553 | locus YPL106C, strain sse1, stronger effect = lower value 0.676 | locus YPL240C, strain hsp82, stronger effect = lower value 0.762
